Screening results from PubChem BioAssay.
BAZ2B block: blocks human BAZ2B | Q9UIF8 | AlphaScreen BAZ2B-H3K14Ac peptide displacement | Potency, µM (titrated, usually from 114 µM), without a hit: at the highest dose activity change, negative = inhibition, hits mostly inhibitors | hit rate 4.4% among 360,000; note: % is set by controls: 0 for no effect and ±100 for the full control effect; nearly all actives have a fitted effect of over 60% in size
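Compounds, titrated to a top concentration of 110 uM, were incubated 30 min at room temperature with preformed BAZ2B/acetyl-K14 H3 peptide complex (50 nM each). Proximity signal was measured by AlphaScreen after 20 min with beads.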
HP1b chromo inh: HP1-beta chromodomain-methylated histone interaction inhibition | P83916 | AlphaScreen HP1-beta / biotin-H3K9me3 peptide binding | Potency, µM (highest dose often 114 µM), for the others: at the highest dose activity change, negative = inhibition, actives largely listed as inhibitors | hit rate 0.56% among 390,000; note: nearly all actives have a fitted effect of over 70% in size
Target sequence (P83916 whole entry, looked up): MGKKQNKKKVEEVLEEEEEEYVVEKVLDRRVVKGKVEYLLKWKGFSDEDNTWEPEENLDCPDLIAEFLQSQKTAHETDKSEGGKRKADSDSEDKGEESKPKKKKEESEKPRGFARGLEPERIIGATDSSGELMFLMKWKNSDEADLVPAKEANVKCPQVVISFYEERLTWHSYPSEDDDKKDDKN
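Compound inhibition of the preformed complex between 50 nM HP1-beta and 50 nM biotinylated H3K9me3 peptide was read by AlphaScreen. Buffer was PBS pH 7.4 with 0.01% Tween-20. Incubations ran 30 min at room temperature, with 10 ug/mL donor/acceptor beads.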
JMJD2A Tudor: blocks the human JMJD2A Tudor domain; hit rate 4.4% among 390,000; Potency, µM (top dose mostly 114 µM), inactives show at the top dose activity change, negative = inhibition, actives largely listed as inhibitors; AlphaScreen JMJD2A-Tudor / H3K4me3 peptide binding; AID 504339; O75164; note: % is set by controls: 0 for no effect and ±100 for the full control effect; nearly all actives have a fitted effect of over 50% in size
PLK1 PBD inh: inhibitors of human PLK1 polo-box domain binding; Plk1 PBD binding of FITC phosphopeptide, fluorescence polarization; Potency, µM, for the others: max response, negative = inhibition, hits mostly inhibitors; hit rate 2.8% among 360,000; AID 720504; note: series mostly up to about 57 µM; % is set by controls: 0 for no effect and ±100 for the full control effect; nearly all actives have a fitted effect of over 65% in size
Target sequence (P53350 whole entry, looked up, the tested form may be a part): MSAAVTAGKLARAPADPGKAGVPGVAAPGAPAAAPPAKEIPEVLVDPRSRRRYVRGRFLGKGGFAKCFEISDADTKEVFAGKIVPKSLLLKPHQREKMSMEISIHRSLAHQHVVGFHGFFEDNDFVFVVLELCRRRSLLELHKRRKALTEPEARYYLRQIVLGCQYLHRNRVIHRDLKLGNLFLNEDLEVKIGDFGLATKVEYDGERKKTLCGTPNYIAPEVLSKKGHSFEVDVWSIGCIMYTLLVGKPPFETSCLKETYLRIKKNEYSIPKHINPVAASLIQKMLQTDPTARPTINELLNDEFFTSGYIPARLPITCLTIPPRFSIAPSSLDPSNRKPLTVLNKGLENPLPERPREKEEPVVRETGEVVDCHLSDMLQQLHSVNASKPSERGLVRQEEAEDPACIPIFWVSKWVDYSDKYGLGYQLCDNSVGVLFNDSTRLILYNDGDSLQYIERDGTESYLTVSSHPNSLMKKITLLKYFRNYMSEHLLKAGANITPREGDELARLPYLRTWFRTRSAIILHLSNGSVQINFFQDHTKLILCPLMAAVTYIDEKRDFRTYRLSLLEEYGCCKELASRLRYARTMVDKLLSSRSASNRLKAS
G9a inh: inhibitors of human histone lysine methyltransferase G9a | AID 504332 | Potency, µM (top dose mostly 102 µM), without a hit: top-dose activity, negative = inhibition, actives largely listed as inhibitors | hit rate 8.8% among 350,000 | G9a H3K9 monomethylation, AlphaScreen, 2 h; note: % is set by controls: 0 for no effect and ±100 for the full control effect; nearly all actives have a fitted effect of over 75% in size
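Methyltransferase reactions run at room temperature for 2 h (20 nM enzyme, 500 nM biotin-H3K9 peptide, 20 uM SAM) after a 15 min compound preincubation; product detected by AlphaScreen beads and anti-H3K9me1 antibody.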
Sfp PPTase inh: inhibitors of Bacillus subtilis Sfp phosphopantetheinyl transferase. Q9F4F7. Biochemical Sfp PPTase activity, qHTS. Potency, µM, for the others: largest response in the series, negative = inhibition, hits mostly inhibitors. hit rate 3.5% among 310,000. AID 1490;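 note: the enzyme is Sfp with the accession as filed and its product quenches rhodamine fluorescence; 0% = enzyme reaction without inhibitor and -100% = no enzyme wells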
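Step 1, compound plus 15 nM Sfp-PPTase, 15 min, room temperature. Step 2, add rhodamine-CoA (5 uM) and BHQ-2-YbbR (12.5 uM). Step 3, read 525/598 nm fluorescence at 0 and 30 min.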
* marks the source's active call; other numbers are inactive results; ? = inconclusive; / = not tested or not shown; [ ] = another dose, or the depositor's remark. Most compounds without a hit are left out; they make up all but 12% or so of the library. Calls come from the whole dose curve; as a rule, active = well fitted curve in the direction sought with a large enough effect; inconclusive = small, poorly fitted or top-dose-only effect, or another doubt; inactive = no such curve, though single readings can be large; an effect the other way counts as inactive or inconclusive. Potency is the fitted concentration of half-maximal effect.

SMILES | BAZ2B block | HP1b chromo inh | JMJD2A Tudor | PLK1 PBD inh | G9a inh | Sfp PPTase inh
COc1ccc(NC(=O)CN(C)C(=O)c2ccc3c(c2)CC(c2ccccc2)OC3=O)cc1 (centres undefined) | / | / | / | -0.8% | / | /
O=C(/C=C/c1ccc(OC2CSC2)cc1)c1ccccc1 | -2.1% | -9.7% | ? | 26.7µM* | 15.6% | -8.6%
N#Cc1c(C(F)(F)F)cc(-c2cccs2)nc1SCc1ccc(Cl)nc1 | 2.5% | 34.0% | 4.5% | -20.0% | 9.4%[0.0925 µM] | 22.4µM*
Cc1cccc(NC(=S)NC(=O)c2ccco2)n1 | -0.7% | 23.8% | -3.8% | -4.6% | -11.1%[59 µM] | -11.8%
COc1cc(OC)c(NC(=O)CSCc2nc(-c3ccc(OC)c(OC)c3)no2)cc1Cl | -0.4% | 42.4% | -11.6% | / | 6.1%[59 µM] | /
O=C(CSc1nc2ncc(Br)cc2[nH]1)c1ccc([N+](=O)[O-])cc1 | ? | ? | ? | -16.4% | 14.1µM* | -9.7%
Cc1cc(C(=O)CN2CCCC2)c(C)n1-c1ccc(Cl)cc1 | -38.9% | 4.8% | -32.8% | -14.7% | 50.1µM* | 12.9%
Cc1ccc(-c2ccc(/C=N\NC(=O)c3cc4c(ccc5ccccc54)o3)o2)cc1[N+](=O)[O-] | 2.3% | 14.4% | -31.6% | -2.1% | / | -11.2%
CCn1c(-c2cc(Br)ccc2O)n[nH]c1=S | / | 20.6% | 12.6µM* | -18.2% | / | /
Cc1ccccc1CN1C2=NCCN2c2ccccc21 | -34.3% | 4.6% | -15.3%[11.4 µM] | 26.7µM* | -33.5%[12.7 µM] | 8.1%
COCCN1C(=O)COc2ccccc2C1C(=O)NCc1ccccc1 (centres undefined) | / | / | / | 0.5% | / | /
O=C1Nc2cccnc2Sc2ccccc21 | -3.2% | -4.2% | -15.1% | -10.0% | 28.2µM* | -1.4%
Cc1ccc(O)c(C(=O)c2cnc3c(c2)CN(C)C(=O)N3)c1 | -8.1% | -9.7% | -16.1% | -16.5% | ? | -9.9%
O=C(CN1CCCCC1)Nc1ccccc1 | 5.4% | 44.4% | -5.4% | 0.5% | -5.5% | 17.6%
C/C(=N/NC(=O)c1cc2ccccc2cc1O)C1C(=O)c2ccccc2C1=O | ? | 22.4µM* | 15.8µM* | 9.47µM* | 39.8µM* | -0.4%
COc1ccc(C(=O)CCN2CCCCCC2)cc1 | -6.8% | 25.4% | -8.0% | 15.8µM* | 8.91µM* | ?
N#Cc1ccc(S(=O)(=O)N2CCN(c3nc(-c4cccs4)nc4ccccc34)CC2)cc1 | / | 22.8% | -19.1% | / | / | /
CC[C@H](C)[C@H](NC(=O)[C@H](CO)NC(=O)[C@H](CC(C)C)NC(=O)[C@H](CO)NC(=O)[C@@H]1CCCN1C(=O)[C@H](CC(N)=O)NC(=O)[C@@H](N)CC(=O)O)C(=O)N[C@@H](CC(=O)O)C(=O)N[C@@H](CC(C)C)C(=O)N[C@H](C(=O)N[C@@H](Cc1ccccc1)C(=O)N[C@@H](Cc1cnc[nH]1)C(=O)N[C@@H](CC(C)C)C(=O)N[C@@H](CC(C)C)C(=O)N[C@@H](CCCNC(=N)N)C(=O)N[C@H](C(=O)N[C@@H](CC(C)C)C(=O)N[C@@H](CC(C)C)C(=O)N[C@@H](CCC(=O)O)C(=O)N[C@@H](CC(C)C)C(=O)N[C@@H](C)C(=O)N[C@@H](CCCNC(=N)N)C(=O)N[C@H](C(=O)N[C@@H](CCC(N)=O)C(=O)N[C@@H](CO)C(=O)N[C@@H](CCC(N)=O)C(=O)N[C@@H](CCCNC(=N)N)C(=O)N[C@@H](CCC(=O)O)C(=O)N[C@@H](CCCNC(=N)N)C(=O)N[C@@H](C)C(=O)N[C@@H](CCC(=O)O)C(=O)N[C@@H](CCC(N)=O)C(=O)N[C@@H](CC(N)=O)C(=O)N[C@@H](CCCNC(=N)N)C(=O)N[C@H](C(=O)N[C@H](C(=O)N[C@@H](Cc1ccccc1)C(=O)N[C@@H](CC(=O)O)C(=O)N[C@@H](CO)C(=O)N[C@H](C(N)=O)C(C)C)[C@@H](C)CC)[C@@H](C)CC)[C@@H](C)O)[C@@H](C)O)[C@@H](C)O | / | / | / | / | / | -0.6%
COc1cc([N+](=O)[O-])ccc1NC(=O)CC1SC(=Nc2ccc(F)cc2)N(CCC2=CCCCC2)C1=O (centres undefined) | ? | ? | -34.8%[57.1 µM] | -19.5% | 50.1µM* | 8.9%
Cc1cccc(N2CCN(C(=O)CCc3c(C)nc4ncnn4c3C)CC2)c1C | -3.7% | 13.7% | -15.2% | / | -4.4%[59 µM] | /
Cc1ccc(CSCC(=O)N2CCN(c3ccccc3F)CC2)cc1 | 8.5% | 85.3% | 8.6% | / | 5.8%[59 µM] | /
COc1ccc(C(=O)N(Cc2cc(OC)c(OC)c(OC)c2)CC2CCCO2)cc1 (centres undefined) | -5.9% | 13.5% | -7.5% | / | -1.5%[59 µM] | /
NC(=O)NN=C1CCC(OCc2ccccc2)CC1CC(=O)O (centres undefined) | / | / | / | -4.5% | / | /
CSc1ccc(/C=C(/NC(=O)c2ccccc2)C(=O)NCCCn2ccnc2)cc1 | ? | 16.6% | -21.4% | 0.0% | -3.9% | 9.1%
Cc1ccc(C(=O)Nc2ccc(Oc3ccc(C(=O)O)c(C(=O)O)c3)cc2)cc1C | -12.6% | 29.5% | 79.4µM* | ? | ? | 3.1%
SMILES | BAZ2B block | HP1b chromo inh | JMJD2A Tudor | PLK1 PBD inh | G9a inh | Sfp PPTase inh
CC(=O)Nc1sc2c(c1C#N)CCCCC2 | 18.6% | 34.1% | -11.7% | -5.0% | 2.0%[59 µM] | -5.6%
COc1ccc(NC(=O)C(=O)N/N=C(\C)CC(=O)Nc2ccccn2)c(OC)c1 | -18.9% | 25.7% | -14.2% | -3.9% | -35.5% | 22.5%
N/C(=N/OC(=O)c1cccc([N+](=O)[O-])c1)c1cccc([N+](=O)[O-])c1 | -23.0% | 4.6% | -24.8% | 4.5% | ? | -0.7%
O=C(CN1CCCc2ccccc21)Nc1cc(S(=O)(=O)N2CCCC2)ccc1Cl | -31.0% | 32.7% | -22.8% | -6.1% | 25.1µM* | /
COc1ccccc1-c1cn[nH]c(=S)n1 | -35.5% | ? | 50.1µM* | ? | ? | 44.7µM*
Cn1c(N)c(C(=O)COC(=O)/C=C/c2ccc(Cl)c(Cl)c2)c(=O)n(C)c1=O | / | -10.7% | -18.6% | -8.2% | / | /
COc1ccccc1OCCNC(=O)c1cccc(S(=O)(=O)N2CC(C)OC(C)C2)c1 (centres undefined) | -10.1% | 17.7% | -13.1% | 3.7% | -46.8% | 9.0%
O=C(NCc1ccc(Cl)cc1)NCC(F)(F)F | 5.8% | ? | -13.8%[57.1 µM] | 29.9µM* | -2.1% | -0.7%
COc1ccc2c(C)c(CC(=O)NCCc3ccc(Cl)cc3)c(=O)oc2c1C | 29.1% | 65.1% | -3.1% | / | 12.3%[59 µM] | /
O=C(c1ccccc1F)N1CCN(Cc2ccc3c(c2)OCO3)CC1 | 44.7µM* | 39.8µM* | 0.891µM* | -5.3% | -5.2%[0.501 µM] | -15.0%
CN(C(=O)c1ccccc1Cl)c1ccccc1C(=O)NCCc1ccccc1 | -19.2% | 10.6% | -9.0% | -0.9% | 3.1% | 5.3%
COc1cccc2cc(C(=O)NCCc3c[nH]c4ccccc34)c(=O)oc12 | -37.4% | ? | ? | 11.9µM* | ? | -0.8%
NS(=O)(=O)c1ccc(NC(=S)N2CCN(Cc3ccc4c(c3)OCO4)CC2)cc1 | -36.9% | -0.9% | -22.0% | 11.9µM* | -105.5%[59 µM] | 22.4µM*
Cn1cc([N+](=O)[O-])c(C(=O)Nc2sc3c(c2C#N)CCC3)n1 | -29.6% | 31.0% | -12.4% | -2.2% | 6.6% | 11.8%
CC1CCC(C(=O)O)NC1c1ccc(-c2ccco2)cc1 (centres undefined) | / | / | / | / | / | 9.5%
N[C@@H](CSS(=O)(=O)O)C(=O)O | / | / | / | / | -30.7%[59 µM] | 44.7µM*
COc1cc([N+](=O)[O-])cc(/C=N\NC(=O)C2COc3ccccc3O2)c1O (centres undefined) | 39.8µM* | 23.0% | 56.2µM* | -3.0% | ? | 23.2%
c1csc(-c2cnc3ccccc3n2)c1 | 32.2% | 31.3% | 18.0% | -5.4% | 35.5%[59 µM] | 1.5%
COc1ccc(-c2nc(C)c(CCNC(=O)C(=O)Nc3ccccc3C#N)s2)cc1OC | 2.1% | 19.5%[57 µM] | -12.9% | / | 2.0%[59 µM] | /
COc1ccccc1NS(=O)(=O)c1cccc(NS(=O)(=O)c2ccc(Cl)c(C(=O)O)c2)c1 | / | 18.1% | -5.6% | 1.2% | / | /
